A short description of experiment [1]: qHTS profiling of the MIPE4 collection as inhibitors of Plasmodium falciparum (3D7) proliferation (AID 743344).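 Also: scaled between DMSO vehicle wells and 0.29 µM artemisinin as full inhibition.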 The settings on record: P. falciparum 3D7 in erythrocytes, SYBR Green DNA fluorescence, 72 h; at 28.5 µM unless noted. A digest of the protocol:
(§1)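 Erythrocytes infected with P. falciparum (0.3% parasitemia, 2.5% hematocrit) incubated with compounds 72 h at 37 C, 5% CO2. Lysis with saponin/Triton buffer containing SYBR Green I, overnight at room temperature in the dark; DNA fluorescence (485/535 nm) normalised to 0.29 uM artemisinin and DMSO.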
(qHTS replaces the single test concentration by a dilution series.)

Experiment [2] in a line: qHTS profiling of the MIPE4 collection as inhibitors of Plasmodium falciparum (DD2) proliferation (AID 743345). The settings on record: P. falciparum Dd2 in erythrocytes, SYBR Green DNA, 72 h; at 28.5 µM unless noted. A digest of the protocol: as §1

Residues, ends and D or L forms follow the SMILES beside them. *: point of attachment. Cbz = O=C(OCc1ccccc1)*

This is an account of results in PubChem BioAssay (NCATS).

In experiment [1], `COc1ccc(S(=O)(=O)Nc2cc(-c3c(O)ccc4ccccc34)c(O)c3ccccc23)cc1` gave a parasite growth, % of DMSO control of 29.2%. Besides, in experiment [2], the parasite growth remaining, % of DMSO control (lower = more inhibition) was 94.7%. On the same counts, the results for `Nc1nc(N)c2nc(-c3cccc(O)c3)c(-c3cccc(O)c3)nc2n1` are 15.5% and 10.5%.

For `CC(=O)SCC(Cc1ccccc1)C(=O)NCC(=O)OCc1ccccc1` (stereo not given), in experiment [1], the parasite growth, % of DMSO control amounted to 43.2%. Moreover, the parasite growth remaining, % of DMSO control (lower = more inhibition) in experiment [2] was found to be 97.5%.

`CCC(C=C[C@@H]1OC(=O)C=C[C@H]1C)=C[C@H](C)CC=CC(C)=C[C@@H](C)C(=O)[C@@H](C)[C@H](O)[C@@H](C)CC(C)=CC(=O)O` returned a parasite growth, % of DMSO control in experiment [1] of 402% [at 1.06 µM]. For the same compound, the parasite growth remaining, % of DMSO control (lower = more inhibition) in experiment [2] turned out to be 97.4% [at 1.06 µM].

Take `c1cc(N[C@@H]2CCNC2)nc(-c2cnc3ccc(-c4cn[nH]c4)cn23)c1`: the parasite growth, % of DMSO control in experiment [1] stood at 5.24%. Besides, the parasite growth remaining, % of DMSO control (lower = more inhibition) in experiment [2] turned out to be 8.57%.

For `Cc1onc(-c2ccccc2)c1C(=O)N[C@@H]1C(=O)N2[C@@H](C(=O)O)C(C)(C)S[C@@H]12`, in experiment [1], the parasite growth, % of DMSO control stood at 92.7%. In addition, the parasite growth remaining, % of DMSO control (lower = more inhibition) in experiment [2] amounted to 99.9%. On the same counts, the results for `COc1ccc(Nc2nccc(NCCO)n2)cc1` are 67.2% and 94.8%. On the same counts, the results for `O=C(O)c1ccc(Nc2ncc3c(n2)-c2ccc(Cl)cc2C(c2c(F)cccc2F)=NC3)cc1` are 56.9% and 82.8%.

Consider `C[C@H](NC(=O)Cc1cc(F)cc(F)c1)C(=O)N[C@H](C(=O)OC(C)(C)C)c1ccccc1`, for which the parasite growth, % of DMSO control in experiment [1] was 74.2%. For the same compound, the parasite growth remaining, % of DMSO control (lower = more inhibition) in experiment [2] amounted to 95.2%.

For `CC(C)C[C@@H](C=O)NC(=O)[C@H](CC(C)C)NC(=O)[C@H](CC(C)C)NC(=O)OCc1ccccc1` (Cbz-Leu-Leu-Leu-aldehyde), the parasite growth, % of DMSO control in experiment [1] was 4.63%. Moreover, the parasite growth remaining, % of DMSO control (lower = more inhibition) in experiment [2] is 6.51%. Compound `CC(C)(O)Cn1c(NC(=O)c2ccc(-c3cn[nH]c3)s2)nc2cc(CN3CCOCC3)ccc21` registered a parasite growth, % of DMSO control in experiment [1] of 6.03%. Also, the parasite growth remaining, % of DMSO control (lower = more inhibition) in experiment [2] came out at 7.56%. On the same counts, the results for `CN(C)c1ccc(C(=O)NCCCCCCC(=O)NO)cc1` are 5.09% and 7.09%. Compound `C=CCNc1c(O)cc2c(O)c1C[C@@H](C)C[C@H](OC)[C@@H](O)[C@@H](C)C=C(C)[C@H](OC(N)=O)[C@@H](OC)C=CC=C(C)C(=O)N2` had a parasite growth, % of DMSO control in experiment [1] of 4.69%. In addition, the parasite growth remaining, % of DMSO control (lower = more inhibition) in experiment [2] is 6.14%. On the same counts, the results for `COc1cc(OC)c(C=CS(=O)(=O)Cc2ccc(OC)c(NCC(=O)O)c2)c(OC)c1` are 88.3% and 82.7%. Taken in the same sequence, the figures for `CN(C)CC(=O)N1CCC(c2ccc(NC(=O)c3ncc(C#N)[nH]3)c(C3=CCCCC3)c2)CC1` were 12.3% and 16.6%. Regarding `CC(C)N1[N]C(=C2C=c3cc(O)ccc3=N2)c2c(N)ncnc21`, the parasite growth, % of DMSO control in experiment [1] turned out to be 9.52%. The parasite growth remaining, % of DMSO control (lower = more inhibition) in experiment [2] amounted to 13.1%. Taken in the same sequence, the figures for `CC(C)(O)CC[C@@H](O)[C@](C)(O)[C@H]1CC[C@@]2(O)C3=CC(=O)[C@@H]4C[C@@H](O)[C@@H](O)C[C@]4(C)[C@@H]3CC[C@]12C` were 385% and 110%. On the same counts, the results for `N=c1ccn2c(n1)O[C@H]1[C@@H](O)[C@@H](CO)O[C@H]12` are 82.9% and 119%. On the same counts, the results for `COc1ccc(C=Cc2cc(OC)c(OC)c(OC)c2)cc1NC(=O)[C@H](N)CO` are 75.4% and 75.1%.

Turning to `O=C1CSC(=O)N1C(CCc1ccncc1)COc1ccc(-c2cccc([N+](=O)[O-])c2)cc1` (stereo not given), the parasite growth, % of DMSO control in experiment [1] came to 17.8%. `CCOC(=O)C1=C(C)NC(=S)NC1c1cccc(O)c1` (stereo not given): the parasite growth, % of DMSO control in experiment [1] came out at 90.7%.
